Laboratory results published in the supplement of paper PMC10849652.
Targets with a hit are over-represented here; the source holds about 7,900 in all. About 0.6% of all pairs of compound and target were hits. A number with no mark means an inactive call.

Tests used:
Assay in all cases: log2 fold change, soluble protein after heating vs DMSO (PISA); higher = thermal stabilisation; K562 cells, 10 uM, 30 min; active = over 0.2 and 3.5 SD of the protein, either way, in both replicates (recomputed)
[1] = compound: COC1=CC=C(C=C1)CN2C=CC3=C2C=C(C=C3)C(=O)NO
Method in brief: (§1)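 Soluble protein was quantified by TMTpro 16plex LC-MS/MS after channel sums were equalised. It was obtained as the supernatant after 21,000xg for 90 min from pooled aliquots of K562 cells (2×10^6 cells/mL, 10 μM compound, 30 min) heated for 3 min across 48°C-58°C and extracted in PBS with 0.5% NP-40 at 4°C. Thermal stability values are relative to control samples and come from duplicates. They are given as log2 fold changes.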

[2] = compound: CON(C)C(=O)N1N=C(c2cc(F)ccc2F)S[C@@]1(CCCN)c1ccccc1 [filanesib]
Method in brief: as §1

[3] = compound: CO[C@H]1C[C@@H]2CC[C@@H](C)[C@@](O)(O2)C(=O)C(=O)N2CCCC[C@H]2C(=O)O[C@H]([C@H](C)C[C@@H]2CC[C@H](n3cnnn3)[C@H](OC)C2)CC(=O)[C@H](C)/C=C(\C)[C@@H](O)[C@@H](OC)C(=O)[C@H](C)C[C@H](C)/C=C/C=C/C=C/1C [zotarolimus]
Method in brief: as §1

[4] = compound: COc1cc(C(=O)O)ccc1NC(=O)[C@@H]1N[C@@H](CC(C)(C)C)[C@](C#N)(c2ccc(Cl)cc2F)[C@H]1c1cccc(Cl)c1F [idasanutlin]
Method in brief: as §1

[5] = compound: COc1cc(Nc2ncc3c(n2)-c2ccc(Cl)cc2C(c2c(F)cccc2OC)=NC3)ccc1C(=O)O [alisertib]
Method in brief: as §1

[6] = compound: COc1cc2nc(-c3cc(F)ccc3O)nc(N[C@@H]3CNC[C@H]3C(C)(C)O)c2cc1OC
Method in brief: as §1

[7] = compound: COc1cc2ncnc(Nc3ccc(F)c(Cl)c3)c2cc1OCCCN1CCOCC1 [gefitinib]
Method in brief: as §1

[8] = compound: COc1cccc2cc(-c3nc([C@H]4CC[C@H](C(=O)O)CC4)n4ncnc(N)c34)[nH]c12
Method in brief: as §1

[9] = compound: CS(=O)(=O)CCNCc1ccc(-c2ccc3ncnc(Nc4ccc(OCc5cccc(F)c5)c(Cl)c4)c3c2)o1 [lapatinib]
Method in brief: as §1

[10] = compound: CS(=O)(=O)N1CCN(Cc2cc3nc(-c4cccc5[nH]ncc45)nc(N4CCOCC4)c3s2)CC1 [pictilisib]
Method in brief: as §1

Target: USP25 isoform 3 (UniProt Q9UHP3)
Chain of UniProt Q9UHP3 (Q9UHP3 whole entry, looked up): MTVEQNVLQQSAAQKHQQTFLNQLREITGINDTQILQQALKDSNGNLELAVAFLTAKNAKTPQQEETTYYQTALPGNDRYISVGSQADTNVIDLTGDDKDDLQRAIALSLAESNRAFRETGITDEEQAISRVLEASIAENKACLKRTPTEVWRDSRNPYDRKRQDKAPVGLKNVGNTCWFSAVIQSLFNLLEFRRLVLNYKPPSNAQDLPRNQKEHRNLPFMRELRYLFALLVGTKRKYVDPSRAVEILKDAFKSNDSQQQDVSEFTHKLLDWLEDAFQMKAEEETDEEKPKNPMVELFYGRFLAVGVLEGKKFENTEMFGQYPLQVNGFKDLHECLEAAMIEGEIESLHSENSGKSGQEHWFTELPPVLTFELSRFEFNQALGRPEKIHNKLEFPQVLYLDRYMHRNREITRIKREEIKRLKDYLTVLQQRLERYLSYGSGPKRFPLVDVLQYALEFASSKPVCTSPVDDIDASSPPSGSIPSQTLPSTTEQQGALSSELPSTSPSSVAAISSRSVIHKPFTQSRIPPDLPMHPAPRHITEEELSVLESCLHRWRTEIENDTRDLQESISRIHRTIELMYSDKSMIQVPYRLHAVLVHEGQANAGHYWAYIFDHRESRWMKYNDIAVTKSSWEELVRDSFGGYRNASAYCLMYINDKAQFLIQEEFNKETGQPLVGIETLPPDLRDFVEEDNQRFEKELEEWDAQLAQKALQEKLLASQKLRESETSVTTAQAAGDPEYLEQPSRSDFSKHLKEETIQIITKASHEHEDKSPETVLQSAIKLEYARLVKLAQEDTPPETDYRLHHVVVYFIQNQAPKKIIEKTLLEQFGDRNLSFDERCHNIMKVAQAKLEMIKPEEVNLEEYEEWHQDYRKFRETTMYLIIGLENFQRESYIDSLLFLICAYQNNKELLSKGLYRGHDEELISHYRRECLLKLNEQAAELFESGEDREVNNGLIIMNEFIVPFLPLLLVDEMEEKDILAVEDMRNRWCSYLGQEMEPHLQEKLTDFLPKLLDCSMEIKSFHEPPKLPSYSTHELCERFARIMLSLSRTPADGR
- log2 fold change [1]: -0.011
- log2 fold change [2]: 0.037
- log2 fold change [3]: 0.014
- log2 fold change [4]: -0.039
- log2 fold change [5]: 0.027
- log2 fold change [6]: 0.004
- log2 fold change [7]: 0.032
- log2 fold change [8]: 0.022
- log2 fold change [9]: 0.001
- log2 fold change [10]: 0.018

Target: UBAP2L isoform 5 (UniProt Q14157)
- log2 fold change [1]: -0.026
- log2 fold change [2]: -0.014
- log2 fold change [3]: -0.03
- log2 fold change [4]: -0.047
- log2 fold change [5]: -0.034
- log2 fold change [6]: 0
- log2 fold change [7]: -0.019
- log2 fold change [8]: 0.012
- log2 fold change [9]: 0
- log2 fold change [10]: -0.015

Target: TTI2 (UniProt Q6NXR4)
- log2 fold change [1]: 0.012
- log2 fold change [2]: 0.06
- log2 fold change [3]: -0.008
- log2 fold change [4]: -0.04
- log2 fold change [5]: 0.028
- log2 fold change [6]: -0.034
- log2 fold change [7]: -0.081
- log2 fold change [8]: -0.025
- log2 fold change [9]: 0.033

Target: USP48 isoform 8 (UniProt Q86UV5)
- log2 fold change [1]: 0.155
- log2 fold change [2]: -0.075
- log2 fold change [3]: 0.089
- log2 fold change [4]: -0.03
- log2 fold change [5]: 0.12
- log2 fold change [6]: -0.267
- log2 fold change [7]: 0.093
- log2 fold change [8]: -0.018
- log2 fold change [9]: 0.002
- log2 fold change [10]: 0.016

Target: TXNL1 (UniProt O43396)
- log2 fold change [1]: 0.169
- log2 fold change [2]: 0.075
- log2 fold change [3]: 0.047
- log2 fold change [4]: -0.003
- log2 fold change [5]: -0.005
- log2 fold change [6]: 0.084
- log2 fold change [7]: 0.05
- log2 fold change [8]: -0.001
- log2 fold change [9]: 0.006
- log2 fold change [10]: 0.017

Target: VPS50 (UniProt Q96JG6)
Chain of UniProt Q96JG6 (Q96JG6 whole entry, looked up): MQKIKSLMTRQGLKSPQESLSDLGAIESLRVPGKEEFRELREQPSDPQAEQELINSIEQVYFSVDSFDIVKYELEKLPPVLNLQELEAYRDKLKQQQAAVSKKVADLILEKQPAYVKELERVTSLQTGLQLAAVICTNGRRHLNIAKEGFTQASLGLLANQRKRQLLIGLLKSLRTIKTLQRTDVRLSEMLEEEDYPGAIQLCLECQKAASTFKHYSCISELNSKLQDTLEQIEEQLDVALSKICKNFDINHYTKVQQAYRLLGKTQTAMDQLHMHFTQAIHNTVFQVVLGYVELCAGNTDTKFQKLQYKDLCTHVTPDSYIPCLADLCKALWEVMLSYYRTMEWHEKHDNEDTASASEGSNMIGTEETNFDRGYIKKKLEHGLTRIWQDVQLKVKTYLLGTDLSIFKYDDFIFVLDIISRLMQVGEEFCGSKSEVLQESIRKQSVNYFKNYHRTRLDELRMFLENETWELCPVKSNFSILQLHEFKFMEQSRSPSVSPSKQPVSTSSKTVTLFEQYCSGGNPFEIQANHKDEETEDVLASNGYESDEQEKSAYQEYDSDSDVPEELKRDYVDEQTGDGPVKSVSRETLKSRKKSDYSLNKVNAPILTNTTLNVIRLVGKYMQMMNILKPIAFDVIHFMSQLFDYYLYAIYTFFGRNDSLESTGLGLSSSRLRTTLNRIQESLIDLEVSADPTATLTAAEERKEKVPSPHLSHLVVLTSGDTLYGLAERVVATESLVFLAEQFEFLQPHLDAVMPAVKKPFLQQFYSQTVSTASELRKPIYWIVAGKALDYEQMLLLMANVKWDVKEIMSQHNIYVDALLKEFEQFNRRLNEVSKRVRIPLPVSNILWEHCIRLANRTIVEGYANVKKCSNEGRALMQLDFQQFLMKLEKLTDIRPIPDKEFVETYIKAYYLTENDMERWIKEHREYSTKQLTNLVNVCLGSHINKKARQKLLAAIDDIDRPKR
- log2 fold change [1]: 0.023
- log2 fold change [2]: -0.021
- log2 fold change [3]: 0.028
- log2 fold change [4]: -0.157
- log2 fold change [5]: 0.019
- log2 fold change [6]: 0.012
- log2 fold change [7]: 0.007
- log2 fold change [8]: -0.027
- log2 fold change [9]: -0.006
- log2 fold change [10]: -0.003

Target: TPR (UniProt P12270)
- log2 fold change [1]: -0.048
- log2 fold change [2]: 0.115
- log2 fold change [3]: 0.049
- log2 fold change [4]: 0.055
- log2 fold change [5]: -0.076
- log2 fold change [6]: 0.065
- log2 fold change [7]: -0.056
- log2 fold change [8]: -0.06
- log2 fold change [9]: 0.044
- log2 fold change [10]: 0.036

Target: VPS8 (UniProt Q8N3P4)
Chain of UniProt Q8N3P4 (Q8N3P4 whole entry, looked up): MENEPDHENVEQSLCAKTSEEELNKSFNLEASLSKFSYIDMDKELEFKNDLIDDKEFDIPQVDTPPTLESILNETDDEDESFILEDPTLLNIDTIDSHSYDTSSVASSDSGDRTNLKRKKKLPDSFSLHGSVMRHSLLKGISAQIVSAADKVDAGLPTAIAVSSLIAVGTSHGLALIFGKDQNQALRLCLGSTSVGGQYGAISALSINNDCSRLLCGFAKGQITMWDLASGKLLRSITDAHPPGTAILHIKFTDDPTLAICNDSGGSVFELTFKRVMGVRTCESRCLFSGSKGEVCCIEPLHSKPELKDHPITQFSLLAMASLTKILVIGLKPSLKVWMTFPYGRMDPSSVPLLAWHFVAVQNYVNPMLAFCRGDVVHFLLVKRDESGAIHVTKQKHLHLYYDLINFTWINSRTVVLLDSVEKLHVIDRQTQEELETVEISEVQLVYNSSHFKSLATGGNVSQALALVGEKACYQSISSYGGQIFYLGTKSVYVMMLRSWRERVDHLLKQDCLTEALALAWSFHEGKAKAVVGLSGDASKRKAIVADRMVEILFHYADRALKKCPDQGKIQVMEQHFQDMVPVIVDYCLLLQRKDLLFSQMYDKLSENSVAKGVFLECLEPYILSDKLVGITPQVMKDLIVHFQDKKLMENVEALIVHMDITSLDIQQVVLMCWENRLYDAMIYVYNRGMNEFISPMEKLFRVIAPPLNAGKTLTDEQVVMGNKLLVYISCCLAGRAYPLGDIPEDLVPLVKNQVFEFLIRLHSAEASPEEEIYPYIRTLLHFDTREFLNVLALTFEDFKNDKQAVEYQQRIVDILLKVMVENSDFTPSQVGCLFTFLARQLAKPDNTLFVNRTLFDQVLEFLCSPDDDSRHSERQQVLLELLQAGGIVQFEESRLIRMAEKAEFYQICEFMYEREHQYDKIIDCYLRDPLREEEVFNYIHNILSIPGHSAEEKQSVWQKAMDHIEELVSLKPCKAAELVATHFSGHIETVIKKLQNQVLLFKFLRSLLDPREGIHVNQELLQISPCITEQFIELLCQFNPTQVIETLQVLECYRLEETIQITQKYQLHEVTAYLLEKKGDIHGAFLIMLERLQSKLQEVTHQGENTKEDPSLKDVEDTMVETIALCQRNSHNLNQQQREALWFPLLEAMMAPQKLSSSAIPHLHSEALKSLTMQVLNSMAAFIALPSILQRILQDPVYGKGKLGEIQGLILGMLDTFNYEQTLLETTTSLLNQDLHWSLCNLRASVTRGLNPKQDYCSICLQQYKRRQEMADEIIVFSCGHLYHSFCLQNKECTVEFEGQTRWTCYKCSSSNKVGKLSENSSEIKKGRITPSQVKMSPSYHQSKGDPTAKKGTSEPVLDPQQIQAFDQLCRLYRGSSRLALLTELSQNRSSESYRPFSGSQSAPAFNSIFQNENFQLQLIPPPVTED
- log2 fold change [1]: 0.092
- log2 fold change [2]: 0.001
- log2 fold change [3]: 0.043
- log2 fold change [4]: -0.03
- log2 fold change [5]: 0.133
- log2 fold change [6]: 0.01
- log2 fold change [7]: 0.076
- log2 fold change [8]: -0.025
- log2 fold change [9]: 0.046
- log2 fold change [10]: 0.055

Target: VPS37A (UniProt Q8NEZ2)
Chain of UniProt Q8NEZ2 (Q8NEZ2 whole entry, looked up): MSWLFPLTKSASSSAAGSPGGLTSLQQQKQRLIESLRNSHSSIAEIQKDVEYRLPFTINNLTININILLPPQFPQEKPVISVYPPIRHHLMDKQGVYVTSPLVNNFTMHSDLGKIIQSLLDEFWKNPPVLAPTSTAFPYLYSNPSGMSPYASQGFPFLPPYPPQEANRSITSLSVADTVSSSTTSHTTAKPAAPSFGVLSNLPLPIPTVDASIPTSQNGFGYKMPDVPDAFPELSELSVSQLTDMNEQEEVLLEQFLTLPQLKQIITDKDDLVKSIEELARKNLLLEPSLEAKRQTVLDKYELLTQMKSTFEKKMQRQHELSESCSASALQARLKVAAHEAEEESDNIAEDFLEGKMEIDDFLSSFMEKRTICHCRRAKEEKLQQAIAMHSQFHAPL
- log2 fold change [1]: -0.046
- log2 fold change [2]: -0.011
- log2 fold change [3]: 0.107
- log2 fold change [4]: 0.002
- log2 fold change [5]: -0.054
- log2 fold change [6]: 0.001
- log2 fold change [7]: 0.05
- log2 fold change [8]: 0.024
- log2 fold change [9]: -0.035
- log2 fold change [10]: 0.058

Target: UFM1 (UniProt P61960)
Chain of UniProt P61960 (P61960 whole entry, looked up): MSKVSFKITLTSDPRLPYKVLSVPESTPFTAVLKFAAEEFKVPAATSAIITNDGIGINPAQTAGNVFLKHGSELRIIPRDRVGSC
- log2 fold change [1]: 0.048
- log2 fold change [2]: -0.08
- log2 fold change [3]: -0.139
- log2 fold change [4]: 0.28
- log2 fold change [5]: -0.001
- log2 fold change [6]: 0.01
- log2 fold change [7]: 0.069
- log2 fold change [8]: 0.055
- log2 fold change [9]: -0.002

Target: WDR61 (UniProt Q9GZS3)
- log2 fold change [1]: -0.121
- log2 fold change [2]: -0.031
- log2 fold change [3]: 0.008
- log2 fold change [4]: -0.05
- log2 fold change [5]: -0.082
- log2 fold change [6]: 0.14
- log2 fold change [7]: -0.035
- log2 fold change [8]: 0.065
- log2 fold change [9]: -0.104
- log2 fold change [10]: 0.042

Target: TMEM214 (UniProt Q6NUQ4)
Chain of UniProt Q6NUQ4 (Q6NUQ4 whole entry, looked up): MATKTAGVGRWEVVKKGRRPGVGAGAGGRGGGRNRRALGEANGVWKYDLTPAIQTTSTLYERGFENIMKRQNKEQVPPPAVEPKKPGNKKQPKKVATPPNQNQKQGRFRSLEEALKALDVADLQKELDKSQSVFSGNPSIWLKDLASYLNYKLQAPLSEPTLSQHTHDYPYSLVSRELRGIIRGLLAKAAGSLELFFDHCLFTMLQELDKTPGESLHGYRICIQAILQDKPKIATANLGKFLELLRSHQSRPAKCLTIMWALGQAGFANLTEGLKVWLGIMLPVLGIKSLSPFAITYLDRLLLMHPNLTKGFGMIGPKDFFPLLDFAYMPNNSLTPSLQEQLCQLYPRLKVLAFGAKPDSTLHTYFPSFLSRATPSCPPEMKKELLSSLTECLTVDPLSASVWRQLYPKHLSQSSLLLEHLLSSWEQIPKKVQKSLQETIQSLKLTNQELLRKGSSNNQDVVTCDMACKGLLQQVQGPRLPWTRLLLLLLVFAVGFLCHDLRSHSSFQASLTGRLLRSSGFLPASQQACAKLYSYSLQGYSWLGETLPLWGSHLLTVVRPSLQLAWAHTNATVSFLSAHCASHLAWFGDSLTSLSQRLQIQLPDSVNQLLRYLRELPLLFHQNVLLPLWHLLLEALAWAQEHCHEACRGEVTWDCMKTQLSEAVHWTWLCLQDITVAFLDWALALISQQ
- log2 fold change [1]: -0.003
- log2 fold change [2]: 0.185
- log2 fold change [3]: -0.013
- log2 fold change [4]: -0.045
- log2 fold change [5]: -0.041
- log2 fold change [6]: 0.282 (active)
- log2 fold change [7]: -0.012
- log2 fold change [8]: -0.111
- log2 fold change [9]: 0.046
- log2 fold change [10]: -0.055

Target: WRB (UniProt O00258)
Chain of UniProt O00258 (O00258 whole entry, looked up): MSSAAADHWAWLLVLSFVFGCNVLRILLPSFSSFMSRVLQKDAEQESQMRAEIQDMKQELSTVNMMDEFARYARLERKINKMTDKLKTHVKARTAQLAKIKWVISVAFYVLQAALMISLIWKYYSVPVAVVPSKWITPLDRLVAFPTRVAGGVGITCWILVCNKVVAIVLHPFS
- log2 fold change [1]: -0.036
- log2 fold change [2]: -0.041
- log2 fold change [3]: -0.019
- log2 fold change [4]: -0.032
- log2 fold change [5]: -0.031
- log2 fold change [6]: -0.066
- log2 fold change [7]: 0.012
- log2 fold change [8]: 0.051
- log2 fold change [9]: 0.03
- log2 fold change [10]: 0.094

Target: TPM2 (UniProt P07951)
- log2 fold change [1]: 0.503 (active)
- log2 fold change [2]: -0.024
- log2 fold change [3]: 0.013
- log2 fold change [4]: -0.026
- log2 fold change [5]: -0.058
- log2 fold change [6]: -0.055
- log2 fold change [7]: -0.003
- log2 fold change [8]: -0.14
- log2 fold change [9]: 0.166
- log2 fold change [10]: -0.181

Target: TXNL4B (UniProt Q9NX01)
Chain of UniProt Q9NX01 (Q9NX01 whole entry, looked up): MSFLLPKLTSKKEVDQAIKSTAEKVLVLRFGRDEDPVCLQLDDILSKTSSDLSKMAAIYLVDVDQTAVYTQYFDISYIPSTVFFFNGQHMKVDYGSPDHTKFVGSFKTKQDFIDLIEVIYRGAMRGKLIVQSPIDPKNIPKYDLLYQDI
- log2 fold change [1]: 0.011
- log2 fold change [2]: -0.034
- log2 fold change [3]: -0.008
- log2 fold change [4]: -0.147
- log2 fold change [5]: 0.097
- log2 fold change [6]: 0.106
- log2 fold change [7]: 0.042
- log2 fold change [8]: -0.064
- log2 fold change [9]: -0.003
- log2 fold change [10]: -0.003
